# Data: PubChem BioAssay
# Experiment: MRP1 drug-resistance reversers in H69AR cells – cell-based, doxorubicin co-treatment, pilot screen (AID 601)
# Conditions: H69AR cells + 2 uM doxorubicin, CellTiter-Glo, 72 h; measured here: viability with 2 uM doxorubicin; at 10 µM; stronger effect = lower value
row,Compound,viability
1,COc1ccc(OC)c(C2C3=C(CCCC3=O)Nc3c2c(=O)n(C)c(=O)n3C)c1 (stereo not given),107%
2,CCOc1ccc(C2CC(=O)NC3=C2C(=O)CCC3)cc1Cl (stereo not given),85.2%
3,COc1ccc2nc(NC(=O)c3ccoc3C)sc2c1,39.8%
4,O=C(NCC(=O)N1CCC(N2CCCCC2)CC1)C1CCCCC1,92.5%
5,O=C(NCCN1CCOCC1)c1ccc2c(c1)N(Cc1ccccc1)C(=O)CS2,94.6%
6,CCC(c1nnnn1Cc1ccco1)N(CCc1ccccc1)Cc1cc2cccc(C)c2[nH]c1=O (stereo not given),66.1%
7,CC(C)=CCCC(C)N(C=O)C(C)CCC=C(C)C (stereo not given),80.7%
8,Cc1c(C(=O)NCc2cccnc2)oc2ccc(S(=O)(=O)N3CCCCC3)cc12,91.4%
9,Cc1ccc(C(C)C)c(OCCn2c(=O)oc3ccccc32)c1,82.3%
10,CCn1nc(C(=O)OCC(=O)N2CCc3ccccc32)c2ccccc2c1=O,94.6%
11,COC(=O)c1cc(-c2c(C)oc3cc(O)ccc3c2=O)c(C)o1,91.1%
12,CCOC(=O)N1CCN(S(=O)(=O)c2ccc(OCC)c(C)c2)CC1,85.5%
13,CC1CC(=O)C2=C(C1)OC(N)=C(C#N)C2c1coc2ccccc2c1=O (stereo not given),86.7%
14,COc1ccc(-c2nnc(SCCC(=O)O)n2-c2ccccc2)cc1,97.3%
15,CCCCn1c(SCC(=O)Nc2ccc(OC)cc2)nc2ccc(N3CCOCC3)cc2c1=O,89%
16,CCOC(=O)c1cc2cc(F)ccc2nc1C,87.1%
17,Cc1nc2ccccn2c1C(=O)NCCCN1CCOCC1,96.4%
18,Cc1cc(-c2ccccc2)c2c3c(cn2n1)c(=O)n(C)c(=O)n3C,76.1%
19,CCOC(=O)N1CCC(O)(c2cc(C)c(C)cc2C)CC1,90.2%
20,O=C(C1CCCN(S(=O)(=O)c2cccnc2)C1)N1CCN(c2ccccn2)CC1 (stereo not given),90.3%

# Same assay, conditions: H69AR cells, CellTiter-Glo, 72 h; compound alone cytotoxicity; at 10 µM
row,Compound,viability
1,O=c1[nH]c2ccccc2nc1NCCN1CCOCC1,97.1%
2,c1ccc(Nc2ccccc2Nc2ccccn2)nc1,91.7%
3,COc1ccc(-n2c(COc3cccc(C)c3)nnc2SCC(=O)NCc2ccco2)cc1,85.4%
4,C=CCc1cc(C(=O)N2CCCCC2)ccc1O,92.3%
5,CCCC(=O)Nc1ccc2oc(-c3cccnc3)nc2c1,88.5%
6,Cc1ccccc1-n1c(=O)cc(N2CCN(C(=O)c3ccco3)CC2)[nH]c1=O,98.3%
7,O=C(O)CN1C(=O)C2(OCCCO2)c2ccccc21,85.1%
8,CC(C)(C)C(=O)/C=C(\N)c1ccccn1,100%
9,CCOC(=O)C1CCCN(c2c(N3CCN(c4ccccn4)CC3)c(=O)c2=O)C1 (stereo not given),102%
10,CC1CCN(S(=O)(=O)c2ccc(S(=O)(=O)NCC(=O)C(C)(C)C)cc2)CC1,91.8%
11,O=C(CSc1nnc2scc(-c3ccccc3)n12)N1CCN(Cc2ccccc2)CC1,78.5%
12,CC1(C)CNC(=O)CC(C)(C)N1O,95.6%
13,Cc1cc(NC(=O)CCOc2ccccc2)no1,88.6%
14,CCOc1ccc2cc(C#N)c(SCC(=O)N3CCCC3)nc2c1,87.3%
15,COc1cccc(Oc2cnc(N)nc2-c2ccc(OC)cc2O)c1,10.8%
16,CCOC(OCC)P(=O)(C(C)C)C(C)C,91.8%
17,O=C1C(C=NCCCn2ccnc2)=C(O)c2ccccc21,99.2%
18,CCCN(S(=O)(=O)c1ccc(OCC)cc1)S(=O)(=O)c1cccs1,89.8%
19,N#Cc1nc(COc2ccc(Br)cc2)oc1N1CCCC1,87.5%
20,CCOC(=O)N1CCN(Cc2cc(=O)oc3ccc4ccccc4c23)CC1,87.3%

row,Compound,viability
1,COc1ccc(OC)c(C2C3=C(CCCC3=O)Nc3c2c(=O)n(C)c(=O)n3C)c1 (stereo not given),102%
2,CCOc1ccc(C2CC(=O)NC3=C2C(=O)CCC3)cc1Cl (stereo not given),99.4%
3,COc1ccc2nc(NC(=O)c3ccoc3C)sc2c1,26.1%
4,O=C(NCC(=O)N1CCC(N2CCCCC2)CC1)C1CCCCC1,94.4%
5,O=C(NCCN1CCOCC1)c1ccc2c(c1)N(Cc1ccccc1)C(=O)CS2,99.4%
6,CCC(c1nnnn1Cc1ccco1)N(CCc1ccccc1)Cc1cc2cccc(C)c2[nH]c1=O (stereo not given),62.9%
7,CC(C)=CCCC(C)N(C=O)C(C)CCC=C(C)C (stereo not given),87.8%
8,Cc1c(C(=O)NCc2cccnc2)oc2ccc(S(=O)(=O)N3CCCCC3)cc12,70.5%
9,Cc1ccc(C(C)C)c(OCCn2c(=O)oc3ccccc32)c1,95.8%
10,CCn1nc(C(=O)OCC(=O)N2CCc3ccccc32)c2ccccc2c1=O,96.8%
11,COC(=O)c1cc(-c2c(C)oc3cc(O)ccc3c2=O)c(C)o1,84.9%
12,CCOC(=O)N1CCN(S(=O)(=O)c2ccc(OCC)c(C)c2)CC1,103%
13,CC1CC(=O)C2=C(C1)OC(N)=C(C#N)C2c1coc2ccccc2c1=O (stereo not given),97.3%
14,COc1ccc(-c2nnc(SCCC(=O)O)n2-c2ccccc2)cc1,95.2%
15,CCCCn1c(SCC(=O)Nc2ccc(OC)cc2)nc2ccc(N3CCOCC3)cc2c1=O,89.6%
16,CCOC(=O)c1cc2cc(F)ccc2nc1C,108%
17,Cc1nc2ccccn2c1C(=O)NCCCN1CCOCC1,102%
18,Cc1cc(-c2ccccc2)c2c3c(cn2n1)c(=O)n(C)c(=O)n3C,75.6%
19,CCOC(=O)N1CCC(O)(c2cc(C)c(C)cc2C)CC1,99.4%
20,O=C(C1CCCN(S(=O)(=O)c2cccnc2)C1)N1CCN(c2ccccn2)CC1 (stereo not given),98.7%
